Among all 370,000 compounds or so, about 6,800 (1.8%) were called active. This is one part of a sample in which actives are shown more often than they occur. Unmarked numbers belong to inactive results.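 Rule for the calls: active = activation above a cutoff set at the mean of all screened compounds plus 3 SD (cut at about 10% in these data); inactive = the rest.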

The subject of this assay is Nuclear hormone receptor DAF-12 (Heterodera glycines), GAL4 fusion. Nature of the assay: hgDAF-12 GAL4 fusion reporter activation – cell-based, luminescence, HEK293, UAS-luciferase, primary screen (AID 687014).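 Note: 0% = DMSO wells and 100% = sodium butyrate wells.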 Conditions: HEK293 GAL4-hgDAF12 UAS-luciferase reporter, agonist luminescence; at 6.8 µM; active compounds read high; normalized to butyrate control. (In general: In a reporter assay the amount or activity of a reporter protein is the signal.)
For `NC(=O)Cc1ccc2sc(-c3ccccc3)nc2c1`, the activation was 16.9% (active).

Turning to `Nn1c(SCC(=O)Nc2ccc(S(N)(=O)=O)cc2)nnc1-c1n[nH]c2c1CCC2`, the activation is 0.61%.

For `COCCNC(=O)CSc1nc2sccc2c(=O)n1-c1ccccc1`, the activation was -2.26%.

On to `O=C(COC(=O)c1cccc(Cl)c1)NC(=O)NCc1ccccc1`, for which the activation is 0.55%.

With `C[C@@H]1COc2cccc(N3CCCC3)c2S(=O)(=O)N1C`, the activation was 2.34%.

In the case of `CCOc1ccc(C(=O)Nc2ccc(CN3CCOCC3)cc2)cc1Cl`, the activation was -0.68%.

For the compound `Cc1cccnc1CC(C)NC(=O)c1cc(COc2cncc(Cl)c2)on1` (stereo not given), the activation was 1.14%.

On to `c1ccc2[nH]c(-c3nc4ccccc4[nH]3)nc2c1`, for which the activation is 11.8% (active).

As for `COc1ccc(NC(=O)c2c(C)oc3c2CCCC3)cc1`, the activation is 3.38%.

For `CC(C)(C)OC(=O)NCCc1ccccc1/C=C/S(=O)(=O)NCc1ccc(F)cc1`, the activation was 0.52%.

`FC(F)(F)Oc1ccc(-c2cn3cccnc3n2)cc1`: the activation was 9.13%.

For the compound `COC(=O)[C@]12C[C@H](CC(=O)NCC34CC5CC(CC(C5)C3)C4)C(=O)N(Cc3ccc(Cl)cc3Cl)C1=C[C@H](COCc1ccccc1)O[C@@H]2C`, the activation is 1.95%.

For `Cc1cc(C)cc(NC(=O)NC2CCCCCCC2)c1`, the activation was 5.46%.

As for `NN=C(NN=Cc1ccccc1)c1ccccc1`, the activation is 10.3%.

Turning to `CC(C)Oc1ccc(/C=C(\NC(=O)/C=C/c2ccco2)C(=O)NCCc2nc3ccccc3[nH]2)cc1`, the activation is -4.59%.

Turning to `COC(=O)C1=C(C)N(Cc2cccc(C(F)(F)F)c2)C(=NCc2ccccc2)NC1c1ccccc1C(F)(F)F` (stereo not given), the activation is -1.64%.

For the compound `Oc1ccccc1-c1cc(-c2ccc(Cl)cc2)n[nH]1`, the activation is 20.1% (active).

For the compound `COC(=O)C[C@@H]1CC[C@@H]2[C@H](COc3ccc(NC(=O)c4cccc(F)c4)cc3C(=O)N2C)O1`, the activation was 7.18%.

For `COc1ccc(CCC(C)N2CCc3ccccc3C2)cc1` (stereo not given), the activation was 1.85%.

Turning to `Cc1ccc(C)c(C(C)NC(=O)C2CCCO2)c1` (stereo not given), the activation was -0.46%.

Regarding `Cc1nc2ccc(C(=O)N3CCN(C(=O)C(C)(C)C)CC3)cc2n1C1CCCC1`, the activation was -0.38%.

In the case of `CCOC(=O)CNC(=O)CSc1ncccc1-c1nc2ccccc2[nH]1`, the activation is -0.67%.

Turning to `N#Cc1c(NCCO)ccc([N+](=O)[O-])c1NCCO`, the activation was -1.17%.

With `Cc1cc2nc3c(=O)[nH]c(=O)nc-3n(C[C@H](O)[C@H](O)[C@H](O)CO)c2cc1C`, the activation was -2.63%.

As to `CC(NC(=O)COC(=O)c1ccc2ccccc2n1)c1ccccc1` (stereo not given), the activation was 5.11%.

For `Nc1ccn([C@@H]2O[C@H](C(=O)N[C@H]3CCCCNC3=O)[C@@H](O)[C@H]2O)c(=O)n1`, the activation is 0.25%.

With `COc1ccccc1NS(=O)(=O)c1ccc(C)c(C(=O)NNC(=O)c2csc(N3CCOCC3)n2)c1`, the activation was -0.05%.

Turning to `CC(=O)c1ccc(Nc2nc(C(N)c3ccccc3)cs2)cc1` (stereo not given), the activation was 2.66%.

With `CC(C)Cn1c(N2CCN(C(=O)/C=C/c3ccccc3)CC2)nc2ccccc21`, the activation is -3.13%.

As for `Cc1cccc(NC(=O)/C=C/c2ccc3c(c2)OCO3)n1`, the activation is 17.7% (active).

With `COc1cccc(-c2cc3nc(NCCOc4ccccc4Cl)n(C)c(=O)c3s2)c1`, the activation is 0.22%.

On to `COc1ccccc1Cc1c(-c2ccc(F)cc2)nc2ccc(C)cn12`, for which the activation was 9.36%.

For `CC(C)CNC(=O)OCc1cn(Cc2ccc(F)cc2)nn1`, the activation was 0.8%.

Regarding `COC(=O)c1c(-c2ccc(OC)cc2)c2c(c3c4cc(OC)ccc4n(S(=O)(=O)c4ccc(F)cc4)c13)C(=O)N(C)C2`, the activation is -2.44%.

`S=c1[nH]nc(Nc2ccccc2)s1`: the activation was -0.56%.

`CC1CCN(Cc2nc(-c3ccc(Cl)cc3)no2)CC1`: the activation is 0.37%.

On to `O=c1oc(-c2ccccc2NS(=O)(=O)c2ccc(Cl)cc2)nc2ccccc12`, for which the activation was 0.61%.

On to `CCn1c(=O)n2n(c1=O)[C@@]1(C=C3CCCC[C@H]32)N=C(NC(=O)c2ccccc2)N(Cc2ccccc2)[C@H]1Cc1ccccc1`, for which the activation is -2.77%.

Consider `Cc1ccc(NC(=S)NNC(=O)CSc2nnc(SCc3ccccc3Cl)s2)cc1`, for which the activation was 2.13%.

Take `CC(=O)Nc1ccc(OC[C@@H](O)CN2CCC(C(O)(c3ccccc3)c3ccccc3)CC2)cc1`: the activation is 2.46%.

With `Cn1cnc(C(F)(F)F)c1-c1ccc([N+](=O)[O-])cc1`, the activation is 0.97%.

For `O=C(NCCC1=CCCCC1)c1ccc(Cl)c([N+](=O)[O-])c1`, the activation was 4.8%.

As to `COc1cccc(/C=C/C(=O)Nc2ccc3c(c2)OCCO3)c1`, the activation is 16.9% (active).

For the compound `O=C(CCS(=O)(=O)c1ccccc1)Nc1ccc(Cl)c(Cl)c1`, the activation is 5%.

Turning to `C#CCNC(=O)C[C@H]1C[C@@]2(C(=O)OC)C(=C[C@H](C(C)C)O[C@@H]2C2CC2)N(Cc2ccco2)C1=O`, the activation is 0.97%.

For the compound `COc1ccc(OC)c(CNC(=O)Cn2nc(C)c3c(C)n(-c4ccc(C)cc4)nc3c2=O)c1`, the activation was -2.32%.

Consider `C/C(=N\NC(=O)c1ccccc1F)c1ccccn1`, for which the activation was 10.8% (active).

As to `CCN(c1ccccc1)S(=O)(=O)c1cc(C(=O)NCc2ccccn2)ccc1C`, the activation is 0.44%.

For the compound `Brc1ccc(/C=N/N2CCN(C3c4ccccc4-c4ccccc43)CC2)s1`, the activation is 0.61%.

For `Nc1ncc(-c2cc3ccccc3oc2=O)s1`, the activation was 11.9% (active).

With `Cc1cc(NC(=O)CSCC(=O)NC(C)c2ccccc2)no1` (stereo not given), the activation is 2.82%.

Take `S=C(NN=Cc1ccccn1)Nc1ccccn1`: the activation was 14.5% (active).

Consider `Cc1ccc(-n2c(SCC(=O)Nc3ccc(S(=O)(=O)Nc4nccs4)cc3)nnc2-c2cccnc2)cc1`, for which the activation is -1%.

With `Cc1ccc(C(=O)NNc2ncnc3ccccc23)cc1`, the activation is 16% (active).

Consider `Brc1ccc2nc(N3CCCC3)sc2c1`, for which the activation is 14.3% (active).

As to `O=c1c2c(nc3n1CCCCC3)sc1c(O)cccc12`, the activation was 12.6% (active).

On to `Clc1ccc(Cc2nnc(-c3cccs3)o2)cc1`, for which the activation was 12.7% (active).

Take `COC(=O)[C@]12C[C@H](CC(=O)NCc3cccc(C(F)(F)F)c3)C(=O)N(Cc3ccc4c(c3)OCO4)C1=C[C@H](COCc1ccccc1)O[C@@H]2C`: the activation was 1.05%.

For `COC(=O)C[C@H]1C=C[C@@H](NS(=O)(=O)c2ccc(C)cc2)[C@@H](CO)O1`, the activation was 3.19%.

As for `CC1CCN(C(=O)COC(=O)c2cc(=O)[nH]c3ccccc23)CC1`, the activation was 12.3% (active).

As for `COc1ccccc1-c1ccc([C@@H]2C[C@H]3[C@H](CON3C)CN2S(=O)(=O)c2cc(Cl)cc(Cl)c2)cc1`, the activation was 4.17%.

Turning to `COc1ccccc1N(CC(=O)N/N=C(\C)c1ccccc1O)S(=O)(=O)c1ccc(C)cc1`, the activation was -1.9%.

For the compound `Cc1cnc(NC(=O)c2ccc(Cl)nc2)s1`, the activation was 12.4% (active).

On to `COc1cccc(CNC(=O)CNS(=O)(=O)c2ccc3nc(C)sc3c2)c1OC`, for which the activation was -1.09%.

As to `O=C(Nc1nc2ccc(Cl)cc2s1)c1cc(-c2ccc(Cl)cc2)nc2ccccc12`, the activation was -1.16%.

In the case of `O=C(NC1CCCCN(Cc2cccc(C(F)(F)F)c2)C1=O)c1ccccc1I` (stereo not given), the activation is -2.42%.

`CCCCOc1ccc(-c2nnc(-c3ccco3)o2)cc1`: the activation was 11.3% (active).

Take `COc1cccc(-c2cc(CNC(=O)[C@@H](Cc3ccccc3)NC(=O)[C@H]3O[C@@H](n4cnc(C(N)=O)n4)[C@H](O)[C@@H]3O)no2)c1`: the activation is 3.48%.

On to `O=C(COC(=O)c1ccc(F)cc1)NCCCc1ccccc1`, for which the activation is -2.09%.

Take `CC(NC(=O)Nc1cccc([N+](=O)[O-])c1)c1ccc2c(c1)OCO2` (stereo not given): the activation is -1.33%.

As for `Cc1ccc(C2NC(C(=O)O)CS2)cc1` (stereo not given), the activation is -0.05%.

`N#Cc1ccc(C2=CC(=O)C[C@H](c3ccc(Cl)cc3)C2)cc1`: the activation is -2.41%.

Regarding `N#Cc1ccc(C2N=C(c3ccccc3)NO2)cc1` (stereo not given), the activation was 9.37%.

As to `COC(=O)[C@]12C[C@H](CC(=O)NCc3cccs3)C(=O)N(CCc3ccc(OC)c(OC)c3)C1=C[C@H](C(C)C)O[C@@H]2C1CC1`, the activation was 1.93%.

For the compound `CCOc1cc(/C=N/O)ccc1OCc1ccccc1F`, the activation is 1.1%.

Regarding `COc1ccc(-n2c(SCC(=O)Nc3ccc4c(c3)OCCO4)nnc2-c2ccc(Cl)cc2)cc1`, the activation was -1.31%.

Turning to `Cc1[nH]c2ccccc2c1CC(=O)Nc1ccc(Nc2cccnc2)c(-c2cccc(Cl)c2)c1`, the activation was -1.25%.

In the case of `CC(NCc1ccco1)C(=O)N1CCCCC1` (stereo not given), the activation was 1.35%.

Consider `CCNc1nc(-c2cc3ccccc3o2)cs1`, for which the activation is 12.5% (active).

As to `CCOc1ccc(N2CC(C(=O)NCc3ccccn3)CC2=O)cc1` (stereo not given), the activation is -1.47%.

In the case of `COc1ccc(C(=O)Nc2sc(C)c(C)c2CN2CCOCC2)cc1`, the activation is 11.8% (active).

Turning to `Cc1nc2c(C(=O)NCc3cccs3)cnn2c(C)c1Cc1ccc(F)cc1`, the activation is -1.35%.

Take `Cc1cc(N)n2nc(-c3ccc(C(C)(C)C)cc3)cc2n1`: the activation is 20% (active).

`CC(C)Nc1nnc(SCC(=O)c2c[nH]c3ccccc23)s1`: the activation was -0.17%.

Consider `COc1ccc(C2=NN(C(=O)c3ccccc3C(=O)O)C(c3ccccc3O)C2)cc1` (stereo not given), for which the activation was 16.4% (active).

For the compound `Nc1[nH]c(C(=O)c2ccccc2)c(-c2ccc(Cl)cc2Cl)c1C(=O)c1ccccc1`, the activation is 0.29%.

Regarding `O=C1CC[C@@]23CCCN2C(=O)CCC[C@H]3[C@H]1Cc1ccccc1`, the activation was -4.37%.

In the case of `Cc1ccc(S(=O)(=O)NCC(=O)Nc2ccc3c(c2)OCCO3)cc1`, the activation was -3.96%.

`CC1CN(C(=S)Nc2ccc(S(N)(=O)=O)cc2)CC(C)O1` (stereo not given): the activation was 0.5%.

As for `CCC(C)[C@@H](C(=O)OC)N(CCc1cn(Cc2ccccc2)nn1)S(=O)(=O)c1ccccc1Br` (stereo not given in full), the activation was -4.53%.

The values above are taken from PubChem BioAssay AID687014 (The Scripps Research Institute Molecular Screening Center, 2013).
